Platelet DG rel: platelet dense granule release activity | 300,000 compounds, 0.22% hits | inhibition, %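 (compounds screened at 7.5 µM in platelet-rich plasma)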 | human platelet-rich plasma, SFLLRN dense granule ATP release, luminescence;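 active means mean replicate score, as percent of positive control, at or above 50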
SENP7 inh: SENP7 protease inhibition; AID 434973; 330,000 compounds, 1.5% hits; Q9BQF6; recombinant SENP7, Z-RLRGG-aminoluciferin luminescence, 40 min; inhibition, % at 5 µM;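 active means inhibition above about 50% at the single test dose, limit read from the data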;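 further: plate controls were DMSO with enzyme for no effect and no enzyme buffer wells for full effect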
SENP8 block-1: SENP8 protease inhibition; Q96LD8; purified SENP8, Z-RLRGG-aminoluciferin cleavage, luminescence; inhibition, % at 10 µM; 330,000 compounds, 1.2% hits; in the data active means inhibition above about 50%
Target sequence (Q96LD8 whole entry, looked up): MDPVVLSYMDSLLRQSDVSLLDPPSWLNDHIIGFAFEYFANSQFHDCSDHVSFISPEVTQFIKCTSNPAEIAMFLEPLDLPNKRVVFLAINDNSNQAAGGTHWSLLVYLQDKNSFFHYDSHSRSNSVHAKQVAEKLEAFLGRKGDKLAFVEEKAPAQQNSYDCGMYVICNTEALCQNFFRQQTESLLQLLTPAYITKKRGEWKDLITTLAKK
SENP6 inh: blocks the human protease SENP6; inhibition, % at 10 µM; Recombinant SENP6 catalytic domain, aminoluciferin luminescence; 330,000 compounds, 1.8% hits; Q9GZR1; AID 2599;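 active means inhibition above about 50% at the single tested dose, limit read from the data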;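 further: plate controls were DMSO wells with enzyme for no effect and DMSO wells lacking enzyme for full effect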
SENP8 block-2: blocks human SENP8 cleavage of Nedd8 substrate. Q96LD8. recombinant SENP8, Nedd8 substrate fluorescence. inhibition, % at 20 µM. 360,000 compounds, 0.64% hits. AID 602440; in the data active means inhibition mostly above about 40%, no sharp cut-off; inactive means mostly below about 27%
SENP8 confirm: confirmation of human SENP8 protease inhibitors; shares compounds with SENP7 inh; Recombinant SENP8, Z-RLRGG-aminoluciferin luminescence, 60 min; inhibition, % at 12.5 µM; 6,200 compounds, 40% hits;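 active means mean inhibition across replicates above about 50%, limit read from the data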
SENP6 confirm: human SENP6 inhibition, confirmed. shares compounds with SENP7 inh. recombinant SENP6, Z-RLRGG-aminoluciferin luminescence. inhibition, % at 12.5 µM. 6,200 compounds, 58% hits
SENP7 conf: confirmation of human SENP7 protease inhibitors | AID 488917 | inhibition, % at 12.5 µM | 6,200 compounds, 69% hits | shares compounds with SENP7 inh | recombinant SENP7, Z-RLRGG-aminoluciferin luminescence, 40 min
Casp3 SENP sel: selectivity test for SENP inhibitors: human caspase-3 inhibition | shares compounds with SENP7 inh | purified caspase-3, Z-DEVD-aminoluciferin luminescence, 60 min | inhibition, % at 12.5 µM | 6,200 compounds, 60% hits | AID 488918;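 active means mean inhibition above about 50%, limit read from the data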;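 further: plate controls were enzyme with DMSO for no effect and wells without caspase-3 for full effect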
Target sequence (P42574 28-227 limits assumed): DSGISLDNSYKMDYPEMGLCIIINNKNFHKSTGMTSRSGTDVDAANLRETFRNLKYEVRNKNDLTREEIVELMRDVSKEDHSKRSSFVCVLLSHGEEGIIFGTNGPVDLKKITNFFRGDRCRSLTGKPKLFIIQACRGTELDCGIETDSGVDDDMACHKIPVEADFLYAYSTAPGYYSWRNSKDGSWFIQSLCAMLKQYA
SENP luc ctr: interferes with luciferase luminescence in SENP counter-screen; inhibition, % at 12.5 µM; 6,200 compounds, 39% hits; Pre-incubated SENP8/Z-RLRGG-aminoluciferin, luciferase luminescence interference; shares compounds with SENP7 inh;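 active means mean inhibition above about 50% when retested at one dose, limit read from the data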;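 further: plate controls were DMSO wells with completed reaction for no effect and substrate without enzyme for full effect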
Starred values were filed as active, the others as inactive; . = no result given. Most compounds without a hit are left out; they make up all but 2.4% or so of the library.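 How the source made its calls, unless noted: active means mean inhibition above about 50% in the one-dose retest (limit read from the data); inactive means the rest.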

SMILES	Platelet DG rel	SENP7 inh	SENP8 block-1	SENP6 inh	SENP8 block-2	SENP8 confirm	SENP6 confirm	SENP7 conf	Casp3 SENP sel	SENP luc ctr
N#Cc1c(N(CCO)CCO)nc(N)c2c(N)nc3c(c12)CC(=O)N3Cc1cccs1	-2	32	11	30	-284	.	.	.	.	.
CCN(C(=O)COC(=O)c1cccnc1Nc1ccccc1F)C1CCS(=O)(=O)C1 (configuration not stated)	7	96*	83*	91*	2	91*	91*	99*	94*	90*
O=C(Cc1cccs1)Nc1ccccc1C(=O)O	-1	31	45	63*	6	52*	50*	84*	88*	71*
O=C(CSc1nncs1)Nc1nccs1	-1	4	7	-2	3	.	.	.	.	.
Cc1ccc(C(=O)Nc2cccc(C(=O)NC3CCCC3)c2)cc1	-15	-2	0	-7	6	.	.	.	.	.
O=C(NCc1cc([N+](=O)[O-])ccc1O)c1cccc(NS(=O)(=O)c2ccccc2)c1	-3	-1	-5	-18	14	.	.	.	.	.
Cc1ccc(/C=N/Nc2ccccn2)s1	4	5	6	17	-20	.	.	.	.	.
Oc1cccc2ccc(/C=C/c3ccccc3Br)nc12	-1	70*	82*	90*	-46	72*	87*	91*	78*	66*
CC(=O)Nc1cc(-c2ccccc2CN(C)C)cn2c(-c3ccc(F)c(Cl)c3)cnc12	.	.	.	.	-297	.	.	.	.	.
Cn1c(C(=O)Nc2ccccc2)cc2sccc21	0	38	17	53*	9	34	33	68*	36	54*
CCN1CCN(C(=O)c2ccc(-c3nc4ccccc4s3)s2)CC1	5	47	40	61*	-319	56*	52*	82*	69*	19
CC(=O)Nc1ccc(NC(=O)c2c(-c3ccccc3)noc2C)cn1	-8	-3	11	10	2	.	.	.	.	.
Cc1ccc(C=C2C(=O)c3ccccc3C2=O)s1	20	92*	81*	70*	40	68*	94*	99*	88*	40
N#CCC(=O)Nc1nc(-c2ccc3c(c2)OCCO3)cs1	13	61*	82*	89*	-1	53*	67*	89*	68*	40
COC(=O)c1ccc(COc2ccc3c4c(c(=O)oc3c2)CCC4)o1	1	58*	70*	77*	-126	14	17	3	1	-5
COC(=O)c1ccc2nc(-c3ccc4c(c3)OCO4)cn2c1	6	78*	50	-1	-404	16	17	40	58*	20
CCN(C(=O)COC(=O)c1cc(-c2ccc3cc(OC)ccc3c2)nc2ccccc12)C1CCS(=O)(=O)C1 (configuration not stated)	15	92*	89*	94*	.	49	74*	23	77*	18
COc1cccc(N=Nc2c(C)[nH]n(-c3ccccc3)c2=O)c1	-1	1	7	1	29	.	.	.	.	.
O=C1CN(C(=O)COC(=O)c2ccc([N+](=O)[O-])s2)c2ccccc2N1	.	29	65*	53*	26	2	85*	44	4	0
Cc1ccc(NC(=O)c2cccc(C(=O)Nc3ccc(C)cc3C(=O)O)c2)c(C(=O)O)c1	-7	-8	24	20	6	.	.	.	.	.
CC(=O)Nc1ccc(C=NNc2ccc(S(=O)(=O)Nc3ccccc3C(=O)O)cc2[N+](=O)[O-])cc1	.	0	6	7	35	.	.	.	.	.
O=C1c2ccccc2-c2nnc(-c3ccc(O)cc3)cc21	15	100*	96*	99*	5	95*	94*	101*	96*	16
O=C(Nc1ccc2c(c1)OCO2)c1ccc(COc2ccc3c(c2)CCC3)o1	3	-5	24	54*	6	16	30	37	14	20
COc1ccc(CCn2c(N)c(C#N)c3nc4ccccc4nc32)cc1OC	-1	46	54*	62*	-446	-2	22	4	6	2
COc1ccc(C(=O)N=c2nc3ccccn3s2)cc1	50*	98*	90*	95*	22	88*	91*	96*	82*	36
SMILES	Platelet DG rel	SENP7 inh	SENP8 block-1	SENP6 inh	SENP8 block-2	SENP8 confirm	SENP6 confirm	SENP7 conf	Casp3 SENP sel	SENP luc ctr
Cc1cccc(OCc2nc3ccccc3n2C)c1	-2	29	-3	45	23	.	.	.	.	.
COc1ccc(N2CCN(CCCNC(=O)CN3C(=O)COc4ccccc43)CC2)cc1	-10	3	-7	3	16	.	.	.	.	.
CC(C)(C)c1ccc(C(=O)Nc2cnccn2)cc1	7	55*	29	52*	10	38	47	60*	63*	30
CN(C)S(=O)(=O)c1ccc(Cl)c(C(=O)NC2CCCCCCC2)c1	-2	5	3	14	-2	.	.	.	.	.
COc1ccc(N2CCOCC2)c(NC(=O)c2cc3ccccc3o2)c1	1	-1	2	11	2	.	.	.	.	.
Clc1nccnc1N/N=C/c1ccc(Br)cc1	40	98*	94*	96*	-204	97*	98*	102*	97*	96*
CCCCNC(=O)Cn1nc(Cc2ccncc2)c2ccccc2c1=O	-8	4	2	0	18	.	.	.	.	.
CN(CCO)c1nc(N)c2c(N)nc3c(c2c1C#N)CC(=O)N3Cc1cccs1	1	32	-3	74*	-386	-23	-15	-11	-11	-6
O=C(O)c1cc(-c2ccc(Cl)cc2)n(-c2cccc(Cl)c2)n1	3	-4	-1	19	12	.	.	.	.	.
O=C(Nc1ccc(F)cc1F)c1cc2ccccc2oc1=O	0	63*	7	28	17	7	6	46	54*	23
COc1cccc(NC(=O)CN(C)C(=O)c2csc3c2CCCC3)c1	.	3	-8	-8	-2	.	.	.	.	.
O=C(NC1CC(=O)N(c2ccccc2)C1)C1CC1 (configuration not stated)	-1	1	-4	-19	10	.	.	.	.	.
O=C(N/N=C/c1ccccc1Cl)c1cccc(F)c1	-7	72*	53*	69*	15	4	70*	92*	76*	68*
Nc1ccc2nc(-c3cccc(-c4nc5ccc(N)cc5[nH]4)c3)[nH]c2c1	-11	10	5	-6	-287	.	.	.	.	.
CSCC[C@@H](CO)NC(=O)c1ccc2nc(C3CCCCC3)oc2c1	-1	1	1	-24	17	.	.	.	.	.

Assay outcomes: PubChem BioAssay, several laboratories
